High-throughput results deposited in PubChem BioAssay by The Scripps Research Institute Molecular Screening Center.
An excerpt weighted towards active compounds, which were near 2.9% of everything screened.
ADAM17 inh: ADAM17 inhibition, QFRET primary screen; P78536; inhibition, % at 6.95 µM; hit rate 0.83% among 370,000; recombinant ADAM17, EDANS/DABCYL FRET peptide cleavage; AID 720648;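 active = inhibition above the mean of compounds lying between control limits plus 3 SD, set per campaign, cut at about 8.5% in these data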
PLCg1 inh: blocks human PLC-gamma1 enzyme activity | inhibition, % at 12.2 µM | purified PLC-gamma1, fluorogenic substrate, fluorescence | AID 720700 | hit rate 0.84% among 370,000 | P19174; in the data active = inhibition above about 9.5%
ADAM10 inh: ADAM10 inhibition, QFRET primary screen; O14672; recombinant ADAM10, EDANS/DABCYL FRET peptide cleavage, 3 h; inhibition, % at 7 µM; hit rate 0.62% among 370,000; AID 720582;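 active = inhibition above a per-campaign cutoff equal to the mean of compounds falling between control-based bounds plus 3 SD, cut at about 20% in these data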
proKLK7 act: proKLK7 (human) activation, primary screen. hit rate 0.9% among 370,000. activation, % at 7 µM. AID 652039. purified proKLK7, EDANS-DABCYL substrate fluorescence; 100% is mature enzyme control, 0% vehicle;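 active = activation above the mean of all tested compounds plus 3 SD, computed per campaign excluding outliers beyond control limits, cut at about 13% in these data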
PLCb3 inh: PLC-beta3 (human) inhibition, primary screen | AID 720704 | Purified PLC-beta3, fluorogenic substrate, fluorescence | hit rate 0.18% among 370,000 | inhibition, % at 12.2 µM; in the data active = inhibition above about 11%
Target sequence (Q01970 whole entry, looked up): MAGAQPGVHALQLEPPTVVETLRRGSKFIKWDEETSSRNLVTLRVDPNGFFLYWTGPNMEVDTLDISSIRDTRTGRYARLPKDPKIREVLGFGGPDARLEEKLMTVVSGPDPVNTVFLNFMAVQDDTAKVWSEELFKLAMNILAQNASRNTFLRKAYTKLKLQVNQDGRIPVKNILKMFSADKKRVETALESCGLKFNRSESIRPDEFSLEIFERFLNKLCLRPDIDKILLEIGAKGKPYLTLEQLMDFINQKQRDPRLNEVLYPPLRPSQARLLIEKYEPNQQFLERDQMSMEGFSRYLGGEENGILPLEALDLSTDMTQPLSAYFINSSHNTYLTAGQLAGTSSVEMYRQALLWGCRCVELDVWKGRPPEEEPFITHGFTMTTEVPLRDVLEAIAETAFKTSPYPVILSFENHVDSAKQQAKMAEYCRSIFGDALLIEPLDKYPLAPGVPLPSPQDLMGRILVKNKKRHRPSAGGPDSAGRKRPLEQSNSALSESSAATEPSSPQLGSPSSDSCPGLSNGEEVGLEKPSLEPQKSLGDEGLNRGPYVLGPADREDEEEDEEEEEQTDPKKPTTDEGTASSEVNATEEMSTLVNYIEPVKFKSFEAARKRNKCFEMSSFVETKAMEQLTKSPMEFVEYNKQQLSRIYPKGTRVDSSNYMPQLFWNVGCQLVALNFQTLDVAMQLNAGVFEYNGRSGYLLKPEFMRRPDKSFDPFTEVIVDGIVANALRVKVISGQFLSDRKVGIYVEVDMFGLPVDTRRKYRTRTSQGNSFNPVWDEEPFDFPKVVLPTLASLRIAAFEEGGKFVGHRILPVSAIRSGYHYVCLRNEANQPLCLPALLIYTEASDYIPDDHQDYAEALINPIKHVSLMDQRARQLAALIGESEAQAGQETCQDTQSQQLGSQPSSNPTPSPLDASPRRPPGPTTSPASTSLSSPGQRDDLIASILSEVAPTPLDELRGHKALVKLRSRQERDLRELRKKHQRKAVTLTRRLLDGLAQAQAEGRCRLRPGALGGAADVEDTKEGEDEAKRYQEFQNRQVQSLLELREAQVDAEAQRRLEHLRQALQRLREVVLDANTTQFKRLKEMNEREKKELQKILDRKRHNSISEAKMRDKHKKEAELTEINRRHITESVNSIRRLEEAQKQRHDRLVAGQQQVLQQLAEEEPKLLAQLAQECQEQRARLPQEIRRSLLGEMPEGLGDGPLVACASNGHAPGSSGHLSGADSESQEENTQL
proKLK7 act conf: proKLK7 activation, confirmation; shares compounds with proKLK7 act; purified proKLK7, EDANS-DABCYL substrate fluorescence; scaled: vehicle 0, mature enzyme 100; activation, % at 7 µM; hit rate 68% among 3,200; AID 686949;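 active = activation, as change over the incubation, above the mean of all tested compounds plus 3 SD, cut at about 13% in these data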
EDANS interfere: fluorescence interference counter-screen for KLK7 activators. shares compounds with proKLK7 act. activation, % at 7 µM. hit rate 80% among 3,200. EDANS-DABCYL substrate fluorescence interference, no enzyme, 4 h; solvent 0%, active enzyme control 100%. AID 686952;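 active = activation above the all-compound mean plus 3 SD, ignoring values outside control-based bounds, cut at about 4.8% in these data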;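 also: value is the 4 h activation minus the activation read at time zero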
K7 EDANS ctr: EDANS fluorescence interference in dose response, no enzyme. shares compounds with proKLK7 act. EDANS-DABCYL peptide fluorescence interference. EC50, µM. hit rate 20% among 250;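 active = compounds that raise the fluorescence signal in this interference counterscreen, with EC50 at or below 10 µM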;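 also: intact quenched peptide substrate alone read at 355 nm excitation and 520 nm emission; signal is fluorescence gain from T0 to T4 after four hours at room temperature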
Hits are given with their value; i = inactive; nt = not tested or not shown.

SMILES	ADAM17 inh	PLCg1 inh	ADAM10 inh	proKLK7 act	PLCb3 inh	proKLK7 act conf	EDANS interfere	others
O=C1/C(=C/c2cccc(F)c2)Oc2cc(O)ccc21	i	i	i	21	i	56	79
CN1CCSc2ccc(C(=O)NCc3cccc(F)c3)cc21	i	i	i	49	i	51	i	K7 EDANS ctr=i
Cc1cc(=O)oc2c3c(cc(OCC(=O)NCCC(=O)O)c12)OC(C)(C)CC3	i	i	i	40	i	64	64
CCOC(=O)N1CCN(C(=O)COc2ccc3c(c2)C(=O)CC2(CCN(C(C)=O)CC2)O3)CC1	i	i	i	25.5	i	70.7	74.8
O=C(c1nc2nc(-c3cccs3)cc(C(F)(F)F)n2n1)N1CCN(Cc2ccccc2)CC1	i	i	i	26	i	i	i
CCOC(=O)c1c(NC(=O)CSc2nnc3ccccn23)sc2c1CCC2	i	i	i	i	i	nt	nt
CCOC(=O)C1=CCN(S(=O)(=O)c2ccccc2C)C1c1cccc(Cl)c1 (stereo not given)	i	i	i	i	i	nt	nt
CCCCNS(=O)(=O)/C=C/c1ccc(OC)cc1CNC(=O)OC(C)(C)C	i	i	i	i	i	nt	nt
CC(C)(C)NC(=O)C[C@H]1C[C@H](C(=O)N2CCCCC2)[C@@]2(C)c3[nH]c4cc(-c5ccco5)ccc4c3CCN2C1=O	i	i	i	77	i	74	79
O=C(OCC(=O)N1CCOCC1)c1ccc2ccccc2c1O	i	i	i	i	i	nt	nt
CCOC(=O)c1cccc(-c2cc(C(C)=O)c3n(c2=O)CCC3)c1	i	i	i	i	i	nt	nt
Cc1cccc(C)c1NC(=O)CNC(=O)Cc1c[nH]c2ccccc12	i	i	i	i	i	nt	nt
c1ccc2c(c1)NC1(CCCCCC1)n1c-2nc2ccccc21	i	i	i	52	i	i	i
CC1CCN(C(=O)c2cc3c(=O)n4ccccc4nc3s2)CC1	i	i	i	23	i	23	26
CCCS(=O)(=O)c1c(S(=O)(=O)CCC)c2cc(-c3ccncc3)ccn2c1C(=O)OC	i	i	i	66.0	i	67.2	64.5
Oc1ccc2c(c1)OCC1(O)Cc3cc(O)c(O)cc3C21 (stereo not given)	i	i	i	16	i	58	57
Cc1cc(C)cc(C(=O)OCCN(C)C2CN(Cc3cn(Cc4cccc(F)c4)nn3)S(=O)(=O)C2)c1 (stereo not given)	i	i	i	i	i	nt	nt
Cc1ccc(O)c(C(=O)c2cnn(C(=O)Cc3csc(C)n3)c2)c1	i	i	i	20	i	54	53
COC(=O)C1CN(Cc2cn(CCOC(C)=O)nn2)CCS(=O)(=O)N1Cc1ccccc1 (stereo not given)	i	i	i	i	i	nt	nt
COc1ccc(S[C@]2(C(=O)N3CCOCC3)CC(=O)N(C(=O)c3ccccc3)[C@@H]2c2ccc(OC)cc2)cc1	i	i	i	i	i	nt	nt
CCc1nc(SCC(=O)N2CCc3cc(OC)c(OC)cc3C2)c(C#N)cc1C	i	i	i	13	i	i	i
CS(=O)(=O)N1CCC[C@]2(CC[C@@H](CCC#N)O2)C1	i	i	i	i	i	nt	nt
COc1ccc(/C=N\NC(=O)CN2CCN(Cc3ccccc3)CC2)cc1OCc1ccccc1	i	i	i	i	i	nt	nt
COc1ccc(-c2cc(C(F)F)n3ncc(C(=O)N4CCc5ccccc54)c3n2)cc1	i	i	i	i	i	nt	nt
c1ccc(CN(Cc2ccco2)C(c2ccncc2)c2nnnn2C2CCCC2)cc1 (stereo not given)	i	i	i	i	i	nt	nt
C[C@@H]1CN([C@@H](C)CO)C(=O)CCCn2cc(nn2)CO[C@H]1CN(C)C(=O)Nc1ccnc(N2CCOCC2)c1	i	i	i	i	i	nt	nt
Cc1ccc(S(=O)(=O)NCC2NCCc3ccccc32)cc1 (stereo not given)	i	i	i	i	i	nt	nt
